Structures are written as SMILES. About 8,600 (12%) of roughly 69,000 compounds showed an effect of 50% or more. This excerpt belongs to a sample that is enriched for strong results.

In this assay the test system is Plasmodium berghei. As to the kind of experiment: Screen against P. berghei liver stage (PbLuc), transformed with Luciferase, at 10uM. Conditions: tested at 10 uM. The class given is functional, HepG2.
For `Cc1ccc(C(=O)NCC(O)c2ccc(Cl)s2)c(=O)[nH]1` (stereo not given), the INHIBITION was determined as 37.2%.

Regarding `CC(=O)N1CCC(c2[nH]ncc2S(C)(=O)=O)CC1`, the INHIBITION is given as 4.41%. With `O=C(C1CCC1)N1C[C@@H](c2ccsc2)[C@@H]2CN(C3CCCC3)CC[C@@H]21`, the INHIBITION came out at 5.34%.

For the compound `CN(C)CCOCC1CN(Cc2ccoc2)Cc2nnn(C)c21` (stereo not given), the INHIBITION is 18.5%. Take `Cc1ncc2c(n1)CCCC2NC(=O)c1ccccc1Cn1cncn1` (stereo not given): the INHIBITION is 64%. As to `O=C(C1CCOCC1)N1CCO[C@H]2[C@@H](OCc3ccncc3)CC[C@@H]21`, the INHIBITION is given as 43.3%. To `Cc1nc(N2CCC3(CCCN(CC4CC4)C3=O)C2)c2sccc2n1` (stereo not given) belongs 82.9%; to `COc1ccc(CCNC(=O)NCC(O)c2cccc(F)c2)cc1` (stereo not given), 12.7%; to `Cc1cncc(C(=O)N2CC[C@@H]3[C@H]2CCC(=O)N3CCN(C)C)c1`, 29%.

Turning to `CN(C)C[C@H]1OC[C@@H]2CN(C(=O)NCc3cccc(F)c3)CC[C@@H]21`, the INHIBITION is 24.9%. To `O=C(c1ccco1)N1CCCC12CCN(c1ncccn1)CC2` belongs -72.6%; to `Cc1cccc(CN2CCC3(CCCN(Cc4cnn(C)c4)C3)C2)n1` (stereo not given), 64.7%. To `Cc1cc(C)cc(N(CCC#N)C(=O)CN2CCCC2c2cccs2)c1` (stereo not given) belongs 6.54%; to `Cc1cc2cc(CNC3CCN(S(C)(=O)=O)CC3)oc2cc1C`, 49.6%. To `Cc1ccc(C(=O)N2CCCN(C)c3ccc(F)cc32)o1` belongs 16.5%; to `Cc1noc(C)c1CN(C)C(=O)NC1CCC(O)CC1` (stereo not given), 40.15%.

Regarding `CN(CCCN1CCCCCC1)C(=O)c1ccccc1NCC(=O)O`, the INHIBITION turned out to be 14.9%. To `CCc1csc(CNc2cc(C)nc(-c3cccnc3)n2)n1` belongs 56.05%; to `CSc1ccccc1C(=O)N(C)Cc1nncn1C(C)C`, 37.4%. On to `Cc1ccc(-c2noc(CN3CC(n4cc(C)cn4)C3)n2)cc1`, for which the INHIBITION was 90.9%.

For the compound `CCSCCN1CCCN(S(C)(=O)=O)CC1`, the INHIBITION is recorded as 37.7%. To `CCOCCOC(C)C(=O)Nc1nccn1Cc1ccccc1` (stereo not given) belongs 89.6%. With `NCC(c1ccc(Cl)cc1)N1CCc2sccc2C1` (stereo not given), the INHIBITION came to 71.2%.

As to `Cc1ccc2c(c1)C(=O)NCC1(CCN(C(=O)c3ccnn3C)CC1)O2`, the INHIBITION amounted to 8.72%.

Take `O=C(COC1CCCC1)NCCc1noc(-c2ccccn2)n1`: the INHIBITION turned out to be -13.1%. For `Cc1nc(N2CCOCC2)nc2c1CCN(C(=O)N1CCCC1)CC2`, the INHIBITION worked out at 39.5%. To `COc1ncccc1C(=O)N1CC[C@H]2C[C@@H](c3noc(C)n3)O[C@@H]2C1` belongs 15.4%; to `CC(C)CNC(=O)[C@H]1CCS(=O)(=O)[C@@H]2CN(Cc3cccnc3)C[C@H]12`, 12.5%.

`CNc1nc(C(=O)N2CCn3nc(C(=O)OC)cc3C2)cs1`: the INHIBITION was 9.16%. To `CCc1nc(C2CCCN2C(=O)c2cnc[nH]2)no1` (stereo not given) belongs 37.9%. To `COc1ccc(-n2cnnc2SCC(=O)N(C)C(C)C)cn1` belongs 59.4%; to `Cn1cc(C2CCCN2C(=O)COCCc2ccccc2)cn1` (stereo not given), -32%; to `COCC(=O)N1CCCC2(CCN(c3cncnc3)C2=O)C1` (stereo not given), 25.2%. `COc1ccccc1CN1C[C@@H]2CN(Cc3cccnc3)CCO[C@@H]2C1`: the INHIBITION is 20.1%. Take `COc1cccc(C(O)CN2CCN(c3cccc(C)c3)CC2)c1` (stereo not given): the INHIBITION was found to be 16%. To `COc1ccc(CC(=O)N2CCC[C@@H](N)[C@@H]2c2ccccc2F)cc1` belongs 44.8%.

Turning to `Cc1cn(-c2ccccc2)nc1NS(=O)(=O)c1cc(C(=O)O)ccc1Cl`, the INHIBITION is 25.4%. To `COCCn1c2c(ccc1=O)CCN(C(=O)NC1CC1)CC2` belongs -3.26%; to `NC(=O)C1(CNC(=O)CCc2ccc(Cl)s2)CCOCC1`, 13.8%; to `CC(=O)N(C)Cc1cccc(NC(=O)N(C)Cc2nccs2)c1`, -49.3%. To `O=C(c1ccoc1)N1CCCn2cnc(COCC3CC3)c2C1` belongs 39.2%; to `Cc1cnc(N2C[C@H]3CCCC(N(C)Cc4ccccn4)[C@H]3C2)nc1` (stereo not given in full), 55.7%. For the compound `OCCOc1ccc(NCc2cccc3[nH]ccc23)cn1`, the INHIBITION is reported as 68.2%. To `O=C1OCCN1CC(=O)N1C[C@@H]2CC[C@H]1CN(C(=O)c1ccccn1)C2` belongs 44.8%; to `CC(C)n1cnnc1SCCN(C)c1ccccc1`, -34.8%. `CCc1nc(CN(C(C)=O)C2CCN(Cc3ccccc3F)C2)no1` (stereo not given): the INHIBITION stood at -11.4%. To `CCN(CC1CCOC1)C(=O)c1ccc(-c2ccsc2)nc1C` (stereo not given) belongs 19.7%; to `CCOc1cccc(C2CC(=O)NCc3nc(N)sc32)c1` (stereo not given), 42.2%; to `COC(=O)CC1CCCCN1CC(=O)Nc1cc(F)ccc1F` (stereo not given), 47.2%. To `CCCc1nc(N2CCCCCC2)c2c(n1)c(C)nn2CC` belongs 78.4%. To `Cc1ccc(-c2ccc(CC3NCCN(C)C3=O)cc2)cc1` (stereo not given) belongs 29.2%; to `CN(C)CC1CSCCCN1C(=O)c1ccsc1` (stereo not given), -26.3%. For the compound `COCc1ccccc1NC(=O)CCNC(=O)c1ccoc1`, the INHIBITION came to -77.9%.

In the case of `O=C(c1cnccn1)N1CCc2onc(Cn3cccn3)c2C1`, the INHIBITION is reported as 9.63%. To `COc1cccc(CN(C)CC(=O)NC2(C)CCS(=O)(=O)C2)c1` (stereo not given) belongs -27.9%; to `Cc1ccc(C)c(CN2C[C@@H]3CC[C@H]2CN(C(=O)c2cccnc2)C3)c1`, -70.7%.

Take `Cn1ccnc1CN1CCC2(CCCN2c2ncccn2)CC1`: the INHIBITION is recorded as 21.7%.

As for `N#Cc1c(CN2CCCC2Cn2cncn2)cn2ccccc12` (stereo not given), the INHIBITION worked out at -36%. To `O=C([C@H]1C[C@H]2OCC[C@H]2N(Cc2ccoc2)C1)N1CCCCO1` belongs 88.2%; to `CC(C)C(NC(=O)NCCNc1ncccn1)c1cccs1` (stereo not given), -6.44%. For the compound `Cc1ccc2c(c1)C(NC(C)C)CC21CCNCC1` (stereo not given), the INHIBITION was -46.4%.

On to `Cc1nc(C)c(C(=O)N2CCCC(c3cnccn3)C2)s1` (stereo not given), for which the INHIBITION is listed as 11.1%. To `Cc1cc(NCCNc2cccnc2)nc(N)n1` belongs 36.8%; to `CSc1nccc(N2CCCC(c3nccn3C(C)C)C2)n1` (stereo not given), 27.6%. To `Cc1ccc(C(=O)Nc2cn[nH]c2)cc1` belongs 31.005%; to `Cc1cccc(OC2CN(C(=O)C3CC(=O)N(C4CC4)C3)C2)c1` (stereo not given), 31.4%; to `O=C(c1cnc(Nc2ccccc2)nc1)N1CCCC2(CCNC2)C1` (stereo not given), 58.1%. To `Cc1oncc1C(=O)N1CCOCC2(CCN(c3ccccn3)C2)C1` (stereo not given) belongs 45.1%; to `COCCNC(=O)C1CN(Cc2ccsc2)Cc2ccnn2C1` (stereo not given), 5.36%; to `COc1ccccc1C(=O)NS(=O)(=O)c1cccc(C#N)c1`, 25.1%. For `CN(C)c1ncc2c(n1)C1(CCN(CC3CC3)C1)COC2` (stereo not given), the INHIBITION is listed as 46.8%.

For the compound `CCN(Cc1cnn(C)c1)C[C@H]1CC[C@@H](Cc2cccc(C#N)c2)O1`, the INHIBITION worked out at -15.7%. `CCc1nnc(C2Cc3ccccc3CN2Cc2nc(C3CC3)no2)o1` (stereo not given): the INHIBITION is recorded as 60.9%. To `CCn1c(CN(C)C(=O)c2ccc(N(C)C)nc2)nc2ccccc21` belongs -17.4%; to `Cc1cc(N(C)C)nc(N2CCn3c(nnc3C3CC3)C2)n1`, 21.2%. For the compound `COc1cccc(SCC(=O)N2CCCC(N3CCCC3=O)C2)c1` (stereo not given), the INHIBITION amounted to 15.5%. To `CC(=O)c1cc(C(=O)N2CCC3(CC2)Nc2ccccc2NC3=O)cs1` belongs 20.3%. To `CCOc1ccccc1C(C(=O)O)N(C)CC1CCOCC1` (stereo not given) belongs 41.3%; to `Cc1nc(C)n(Cc2cccc(NC3CCN(C)C3=O)c2)n1` (stereo not given), -41.6%; to `CS(=O)(=O)NCCCNC(=O)c1cccc(-n2cccc2)c1`, 13.4%. To `Fc1cccc(Cl)c1CNCCCOc1ccccn1` belongs 2.61%; to `CCc1cc(N(C)Cc2[nH]nc3c2CCC3)nc(N2CCOCC2)n1`, 51.1%. On to `Cc1cc(C)nc(C2CCCN2C(=O)c2coc(C)n2)n1` (stereo not given), for which the INHIBITION was 20.2%.

For `O=C1CC(c2ccsc2)c2snc(C(=O)O)c2N1` (stereo not given), the INHIBITION amounted to 72.6%. To `Cc1cc(C(=O)NC(C)CC(=O)c2ccco2)[nH]n1` (stereo not given) belongs 37.9%; to `CCn1cc(CN2CCN(C(=O)N3CCOCC3)CC2)cn1`, 43.4%; to `NCC1Cn2nnc(-c3cccc(F)c3)c2CO1` (stereo not given), 6.8%. To `CNc1cccc(C2CCCN(C(=O)Cc3ccccc3)C2)n1` (stereo not given) belongs 81.2%.

In the case of `O=S(=O)(NCc1cccnc1OC1CCCC1)N1CCCCC1`, the INHIBITION worked out at 21.9%. To `COCC(NC(=O)c1ccoc1C)c1cccc(C(F)(F)F)c1` (stereo not given) belongs 17.8%; to `Cc1nn(Cc2ccc(F)cc2)c2[nH]nc(N)c12`, 78.2%; to `CCC(NC(=O)CCCN1CCCCC1)c1cn2cccnc2n1` (stereo not given), 37.7%. To `Cc1cnc2n1CCN(C)C21CCN(CC2CC2)CC1` belongs 12.1%.

As for `CO[C@H]1CN(Cc2ccc(F)cc2)CC[C@@]12CCCO2`, the INHIBITION came out at 25.6%. To `Cc1cc(NC(=O)NCC2(O)CCCC2)ccn1` belongs 32.3%; to `CS(=O)(=O)c1ccc(NCCC2CCCO2)c(S(C)(=O)=O)c1` (stereo not given), 15.2%. For `O=S(=O)(CCN1CCCC1Cn1cncn1)c1ccccc1` (stereo not given), the INHIBITION came to -43.6%. With `CCc1nnc(SC2CCCN(c3cnn(C)c3)C2=O)n1C` (stereo not given), the INHIBITION was determined as -30.1%.

Regarding `CCCNC(=O)C1CCN(Cc2csc(CC)n2)CC1`, the INHIBITION worked out at 15.3%. To `COCCC(=O)NCC1CCC(C(c2ccccn2)N(C)C)CC1` (stereo not given) belongs 3.48%. To `Cc1ccc(F)c(N2CCCC(Nc3nccn4cnnc34)C2=O)c1` (stereo not given) belongs 52.7%; to `COc1cccc2c1OCC(Cc1cc(C(N)=O)ccn1)C2` (stereo not given), 38%. To `CCC(C)NC(=O)c1cccc(CNC(=O)CC(F)(F)F)c1` (stereo not given) belongs -76.9%; to `O=C(Cn1nc2c(cc1=O)CSCC2)N[C@@H](Cc1ccccc1)C(=O)O`, -5.51%; to `CC(Cn1cccn1)NC(=O)C1=Cc2ccccc2OC1` (stereo not given), -40.7%.

Consider `CCCN1CCC2(Cc3ccccc3NC2=O)C1` (stereo not given), for which the INHIBITION was 36.2%. In the case of `OCC1CCN(c2ccc(NCc3ccsc3)nc2)CC1`, the INHIBITION is recorded as 54.4%. To `Cc1cc(F)ccc1CCNC(=O)NCC(C)N1CCOCC1` (stereo not given) belongs 11.1%; to `CSCC[C@H](NC(=O)Cn1ccc2ccc(Cl)cc21)C(=O)O`, -30.8%; to `Cc1cc(NC(=O)NC2CCN(C(C)C)CC2)c2ncccc2c1`, 70.5%.

Values taken from ChEMBL document CHEMBL4513216, “Probing the Open Global Health Chemical Diversity Library for Multistage-Active Starting Points for Next-Generation Antimalarials” (ACS Infect Dis, 2020).
